Assay results taken from PubChem BioAssay (NCI).
“And” between values parts separate entries of the source, which are not always exact repeats. Identical values can stand only once. Compounds without any hit were thinned out: in the full panel of roughly 83,000, 20% have a hit.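 Results are percent growth after 48 hours of single-concentration exposure. 100 means growth as in untreated cells, lower positive values show inhibition; negative values down to -100 show cell death.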 Values without a mark were called inactive. The source made the active and inactive calls.

Tested on: NCI-H322M lung
Test: NCI-60 one-dose screen, 48 h (100 = growth as untreated, 0 = no growth, -100 = all killed)
Settings: 10 µM
Procedure: Growth inhibition of the NCI-H322M human Non-Small Cell Lung tumor cell line is measured as a screen for anti-cancer activity. Cells are grown in 96 well plates and exposed to the test compound for 48 hours. Compounds are tested at a single concentration, which is 10^-5 M for most compounds. The reported endpoint is percent growth (GI% or GIPRCNT), where numbers from 0 - 100% represent growth inhibition, and numbers from -100% - 0 represent cell death. For example, a value of 40 represents 60% growth inhibition. A value of 0 means no net growth occurred over the course of the experiment. A value of -40 indicates 40% of cells at the beginning of the experiment died by the end of the experiment. A value of -100 means all cells are dead at the end of the experiment.
NCI-60 Human Tumor Cell Lines Screen was performed using the standard one-dose NCI protocol, which is described in more detail at https://dtp.cancer.gov/discovery_development/nci-60/default.htm.
Compounds with GIPRCNT values below 10 were considered active. Activity score was based on GIPRCNT using the following formula: […]
Score is 0 for GIPRCNT values of 100 or above, 50 for GIPRCNT values of 0, and 100 for GIPRCNT values of -100.

SMILES	growth [%]
COc1ccc(-c2cscc2N)cc1	95.6
CN(C)C(=O)c1ccc(SC(=S)NCc2ccccc2)cc1	110

Same assay, conditions: 10 µM unless noted

SMILES	growth
Cc1ccnc2c1ccc1c(C)ccnc12	19%
C[N+](C)=c1ccc2nc3c(cc(NCCCNc4cc5oc6cc(=[N+](C)C)ccc-6nc5c5ccccc45)c4ccccc43)oc-2c1	25.3%
N#CSCc1ccc(CSC#N)c(Cl)c1	106%
Nc1ccc(SSc2ccc(N)cc2)cc1	92.5%
CCOC(=O)/C(=C\c1ccc(-c2ccccc2)cc1)C(C)=O	97.3%
O=C(Nc1ccc(F)cc1)ON=C1CCCCC1	101% [100 µM]
N#CSCc1ccc(Cl)c(CSC#N)c1	98.7%
CC(C)(C)CC(C)(C)c1ccc(OCCSC(=N)N)cc1	71.6%
O=Nc1ccccc1N=O	84.2%
O=C(Nc1ccccc1)c1cc(Cl)ccc1O	83.1%
c1ccc2c(c1)Nc1cc3ccccc3cc1N2	48.5%
CC1=CC(O)C2CC1C2(C)C (stereo not given)	101% and 97.1%
Cc1cc(N)c2ccccc2[n+]1CCCCCCCCCC[n+]1c(C)cc(N)c2ccccc21	11.2% and 41.8%
CN1c2ccccc2C(C)(C)C12C=Cc1cc(O)ccc1O2 (stereo not given)	109%
C=CCOc1ccc(N=NC(C#N)C#N)cc1	93%
CN(Cc1cnc2nc(N)nc(N)c2n1)c1ccc(C(=O)NC(CCC(=O)O)C(=O)O)cc1 (stereo not given)	48.6%
CN(C)C(=O)SC1=C(c2c(Cl)cccc2Cl)C(=O)c2ccccc21	98.3%
COc1cc(/C=C/C(C)=O)ccc1O	88.4% and 115%

SMILES	growth
CC1SC(=S)N(c2ccc(Cl)cc2)C1=O (stereo not given)	89.5% and 89.8%
COc1ccccc1OC(=O)Oc1ccccc1OC	94.3% and 99.5%
NC(=S)N/N=C\c1nccc2c(C(F)(F)C(F)(F)C(F)(F)F)cccc12	-1.69% (active)
Oc1c(Cl)c2ccccc2c2ccccc12	100%
CCC1OC(OC)C=CC1=O (stereo not given)	108%
OC(CNc1ccnc2cc(Cl)ccc12)CNc1ccnc2cc(Cl)ccc12	52.1%
CCN1/C(=C\c2cc[n+](CC)c3ccccc23)C=Cc2ccccc21	25.4%
CN(C)c1ccc(C(=C2C=CC(=[N+](C)C)C=C2)c2ccc(N(C)C)cc2)cc1 (tested in a mixture with another compound)	-27.7% (active)
O=C1NC(=O)/C(=C/C=C/c2ccccc2)S1	51.4%
O=C1N[C@H]2[C@H](CS[C@H]2CCCCC(=O)N(CCP(c2ccccc2)c2ccccc2)CCP(c2ccccc2)c2ccccc2)N1	79.2%
CN=C(N)N/N=C(\C)c1ccc2c(c1)Cc1cc(/C(C)=N/NC(N)=NC)ccc1-2	-1.93% (active)
CCC(CCCN(CC)CCc1ccccc1)OC(=O)c1cc(OC)c(OC)c(OC)c1 (stereo not given)	72.2%
COc1cc(/C=C(/C)C[N+](=O)[O-])ccc1O	92.5%
O=C1C=CC(=O)N1C1c2ccccc2-c2ccccc21	94.6%
N#CSCc1c(Cl)cccc1Cl	97.9%
O=C1OCc2cccc3cccc1c23	119%
O=[N+]([O-])c1ccc(N=Nc2ccc(O)cc2O)cc1	84.8%
CCN(CC)CC(C)(C)C(=O)/C=C/c1ccc(Cl)c(Cl)c1	22.7%

Same assay, conditions: 100 µM

SMILES	growth [%]
COc1ccc(-c2cscc2N)cc1	73.9
CN(C)C(=O)c1ccc(SC(=S)NCc2ccccc2)cc1	58.2
